High-throughput results as filed in PubChem.
A selection: hits, their analogues and other compounds. The true share with any hit is near 1.3%.
BRCA1 expr up: BRCA1 expression activation; AID 624202; MCF7-BRCA1-FFLuc reporter, luminescence, 48 h; response scale: scaled: vehicle 0%, 10 µM genistein 100%; hit rate 1.1% among 380,000; Potency, µM (doses to about 46.1 µM), without a hit: top-dose activation, most hits filed as activators; active = well fitted activation curve with a large enough effect; inconclusive = small, poorly fitted or top-dose-only effect; inactive = no such curve, though single readings can be large or run the other way; note: potency is the fitted concentration of half-maximal effect; nearly all actives have a fitted effect of over 80% in size
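MCF7-BRCA1-FFLuc cells, 2000/well in phenol-red-free MEM, attached 2 h then treated 48 h at 37 C. Luciferase luminescence read 15 min after reagent; normalized to genistein maximum activation (10microM) and DMSO, concentration-response fitted.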
TSG101-PTAP inh: blocks PTAP/TSG101 interaction to inhibit HIV-1 budding; Fluorescence polarization, FITC-PTAP peptide / Tsg101 binding; Potency, µM (series often up to 115 µM), without a hit: at the top dose activity change, negative = inhibition, hits mostly inhibitors; 340,000 tested, under 10 active; active = well fitted inhibition curve with a large enough effect in the main read-out, with a control signal flat, not every such curve was filed as active; inconclusive = small, poorly fitted or top-dose-only effect, or effect the other way, or a change in a side signal; inactive = no such curve, though single readings can be large or run the other way; note: potency is the fitted concentration of half-maximal effect; % of control where 0% means no effect
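Fluorescence polarization binding of Tsg101 binding domain (10 uM final) to FITC-labeled PTAP peptide (50 nM final) in HEPES pH 7.5 buffer with NaCl, Tween 20, EDTA, TCEP. Compounds added before peptide; binding 20 min at RT.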
IL-2 act: IL-2 activation. AID 652025. activation, % (series mostly up to about 46 µM). IL-2 activation reporter assay, cell-based qHTS; stimulated with anti-CD3/CD4/CD28 beads; in transgenic mouse T cells. hit rate 0.065% among 360,000; note: 0% is about no effect
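Unstimulated transgenic mouse T cells, 750 per well, received compound and, after 60 minutes, anti-CD3/anti-CD4 bead plus anti-CD28 stimulation. EGFP and DsRed were quantified after 18 hours.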
PKM2 activator: increases activity of human pyruvate kinase M2. Potency, µM (doses to about 57.5 µM), without a hit: at the highest dose activation, actives largely listed as activators. purified PKM2, Kinase-Glo ATP luminescence, activation; response scale: 0% is enzyme alone, no compound. hit rate 0.34% among 260,000. P14618; active = well fitted activation curve with a large enough effect; inconclusive = small, poorly fitted or top-dose-only effect; inactive = no such curve, though single readings can be large or run the other way; note: potency is the fitted concentration of half-maximal effect; % is set by controls: 0 for no effect and ±100 for the full control effect; nearly all actives have a fitted effect of over 55% in size
Target sequence (P14618 whole entry, looked up): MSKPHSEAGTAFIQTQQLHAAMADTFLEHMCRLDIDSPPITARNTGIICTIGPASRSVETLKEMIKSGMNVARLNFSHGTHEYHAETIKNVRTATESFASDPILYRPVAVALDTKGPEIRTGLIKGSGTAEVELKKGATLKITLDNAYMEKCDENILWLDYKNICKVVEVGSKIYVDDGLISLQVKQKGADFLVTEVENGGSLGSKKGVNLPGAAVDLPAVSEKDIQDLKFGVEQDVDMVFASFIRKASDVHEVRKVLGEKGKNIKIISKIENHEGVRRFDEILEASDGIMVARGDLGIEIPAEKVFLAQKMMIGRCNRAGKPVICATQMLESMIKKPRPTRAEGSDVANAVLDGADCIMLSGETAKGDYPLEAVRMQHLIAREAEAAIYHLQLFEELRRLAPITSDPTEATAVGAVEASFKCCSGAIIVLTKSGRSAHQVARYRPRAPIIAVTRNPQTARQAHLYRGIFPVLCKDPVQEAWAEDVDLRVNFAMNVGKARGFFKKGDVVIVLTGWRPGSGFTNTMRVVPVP
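hPK-M2, >95% pure; 0.1 mM ADP / 0.5 mM PEP final; imidazole pH7.2 buffer w/ 7 mM MgCl2, 50 mM KCl; 1 h RT; Kinase-Glo lum. Intermediate enzyme activity for dual inhibitor/activator qHTS.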
TRPML1 blocker: human mucolipin-1 channel inhibition; Q9GZU1; TRPML1-inducible cells, Ca2+ dye fluorescence, FDSS; stronger effect = lower value; inhibition of EC80 agonist-evoked calcium signal; activity change, negative = inhibition, % (concentration not given with the values); hit rate 0.02% among 390,000; in the data active = activity change below about -50%; inconclusive = between about -30% and that limit;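 note: stimulus is agonist 54-4 at its EC80 concentration; % is set by controls: 0 for no effect and ±100 for the full control effect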
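TRPML1-DL cells, Tet-induced overnight (~16 h, 37 °C) at 1,500 cells/well, were loaded with Ca8 no-wash dye plus quencher for 45-90 min at room temperature. Compounds were pinned during FDSS kinetic reading; agonist 54-4 at EC80 (4 uM final) then added.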
TRPML1 ag: activates the human TRPML1 channel. Q9GZU1. hit rate 0.12% among 410,000. activation, % (test concentration not listed). AID 624414. TRPML1-expressing cells, Ca2+ dye fluorescence, FDSS; note: 0% is about no effect
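TRPML1-DL cells, Tet-induced overnight (~16 h, 37 degrees C), loaded 45-90 min at room temperature with Ca8 no-wash calcium dye plus quencher. FDSS fluorescence: 10 s baseline, compound pin-transfer, 110 s agonist read, then EC80 54-4 (4uM final) and 110 s antagonist read.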
The depositor's hits bear a star; ! = a repeat was not active. Cut-off read from the data, not from the text of the source, unless noted: active = activation above about 50%; inconclusive = mostly about 30% to 49%; inactive = weaker than that.

What do the screens show for `CC1CCN(C(=O)COC(=O)c2c[nH]c3ccccc23)CC1`?
BRCA1 expr up: 7.1µM*; TSG101-PTAP inh: -4%; IL-2 act: -1; TRPML1 blocker: -9; TRPML1 ag: 1

How did COc1ccc(S(=O)(=O)N2CCN(c3ccc(Cl)c(Cl)c3)CC2)c2ccccc12 do in these assays?
BRCA1 expr up: 0%; TRPML1 blocker: 6; TRPML1 ag: 1

How did COC(=O)c1sc(-c2cccs2)cc1N do in these assays?
BRCA1 expr up: 13µM*; TSG101-PTAP inh: -3%; IL-2 act: 0; PKM2 activator: -5%; TRPML1 blocker: 23; TRPML1 ag: 2

How did c1ccc2cc(OCCOCCOc3ccc4ccccc4c3)ccc2c1 do in these assays?
BRCA1 expr up: 1%; TSG101-PTAP inh: -2%; IL-2 act: 1; PKM2 activator: 2%; TRPML1 blocker: -1; TRPML1 ag: -1

Results for NC(=O)c1ccccc1NC(=O)Cn1nc(Cc2cccnc2)c2ccccc2c1=O ?
TRPML1 blocker: 4; TRPML1 ag: 2

What do the screens show for `CCOc1ccc(/C=C\C(C)=N\O)cc1`?
BRCA1 expr up: 2.8µM*; TSG101-PTAP inh: -2%; IL-2 act: 1; PKM2 activator: -28%; TRPML1 blocker: -4; TRPML1 ag: 0

What do the screens show for `CCOC(=O)c1sc(NC(=O)c2ccc(Cl)s2)cc1C`?
BRCA1 expr up: 4.5µM*; TSG101-PTAP inh: 0%; IL-2 act: -2; PKM2 activator: 4%; TRPML1 blocker: 2; TRPML1 ag: -1

How did O=C(Nc1ccccc1)N1CCCC2CCCCC21 (stereo not given) do in these assays?
BRCA1 expr up: 11µM*; TSG101-PTAP inh: -1%; IL-2 act: 0; PKM2 activator: -17%; TRPML1 blocker: 25; TRPML1 ag: 0

How did Brc1ccccc1/C=N/Nc1ccccn1 do in these assays?
BRCA1 expr up: -21%; TSG101-PTAP inh: -2%; IL-2 act: -4; PKM2 activator: -10%; TRPML1 blocker: 3; TRPML1 ag: 0

Results for CN(C(=O)COC(=O)c1ccc([N+](=O)[O-])cc1N)c1ccccc1 ?
BRCA1 expr up: -6%; TSG101-PTAP inh: inconclusive; IL-2 act: 77*; PKM2 activator: -1%; TRPML1 blocker: 4; TRPML1 ag: -2

How did O=[N+]([O-])c1cc(Cl)ccc1-c1nc(-c2ccncc2)no1 do in these assays?
BRCA1 expr up: 86%; TSG101-PTAP inh: -3%; IL-2 act: 1; PKM2 activator: 7%; TRPML1 blocker: 31; TRPML1 ag: 3

How did CC1CCCC(NC(=O)c2ccc3c(c2)OCO3)C1C (stereo not given) do in these assays?
BRCA1 expr up: 3.5µM*; TSG101-PTAP inh: -5%; IL-2 act: 0; TRPML1 blocker: 15; TRPML1 ag: 1

What do the screens show for `CN(C)c1ccc(/C=C/c2nc3ccccc3c(=O)[nH]2)cc1`?
BRCA1 expr up: inconclusive; TSG101-PTAP inh: 8%; IL-2 act: 61*; TRPML1 blocker: -11; TRPML1 ag: 0

How did CCC(C)NC(=O)C1CCC(CNS(=O)(=O)c2ccc(Cl)cc2)CC1 (stereo not given) do in these assays?
TRPML1 blocker: 23; TRPML1 ag: 1

What do the screens show for `Cc1ccc(NC(=O)Cc2ccc(NC(=O)N3CCCCc4ccccc43)cc2)cc1Cl`?
BRCA1 expr up: -8%; TRPML1 blocker: 8; TRPML1 ag: 0

Results for CCNc1c(NC(=O)c2ccccc2OCC)c(=O)oc2ccccc12 ?
TRPML1 blocker: -14; TRPML1 ag: 1

What do the screens show for `CCN(CC)c1ccc(NC(=O)c2cccc(C)c2OC)c(C)c1`?
BRCA1 expr up: 4.5µM*; TSG101-PTAP inh: -4%; IL-2 act: -4; PKM2 activator: 5%; TRPML1 blocker: 13; TRPML1 ag: 1

What do the screens show for `O=C(CSc1n[nH]c(-c2cccs2)n1)N1CCCC1`?
BRCA1 expr up: 32%; TSG101-PTAP inh: -7%; IL-2 act: 0; TRPML1 blocker: -9; TRPML1 ag: 0

Results for COc1cccc2cc(-c3nc(-c4cccs4)cs3)c(=O)oc12 ?
BRCA1 expr up: 29%; TSG101-PTAP inh: inconclusive; IL-2 act: 76*; PKM2 activator: 1%; TRPML1 blocker: 21; TRPML1 ag: 1

How did O=C(NC(=S)Nc1ccccc1[N+](=O)[O-])c1ccccc1Cl do in these assays?
BRCA1 expr up: 13µM*; TSG101-PTAP inh: -3%; IL-2 act: 2; PKM2 activator: -4%; TRPML1 blocker: -22; TRPML1 ag: 2

Results for Cc1cccc(C)c1OCCn1nnc2ccccc21 ?
BRCA1 expr up: 11%; TSG101-PTAP inh: -2%; IL-2 act: 2; PKM2 activator: 1%; TRPML1 blocker: 8; TRPML1 ag: 1

Results for Cc1n[nH]c(=O)n1-c1ccc(OCc2ccccc2)cc1 ?
BRCA1 expr up: 5.6µM*; TSG101-PTAP inh: -1%; IL-2 act: 0; PKM2 activator: -2%; TRPML1 blocker: 0; TRPML1 ag: 0

How did O=C(c1cnc(N2CCCCC2)c2ccccc12)N1CCN(c2cccc(Cl)c2)CC1 do in these assays?
TRPML1 blocker: -16; TRPML1 ag: 2

Results for O=C(NC1CC2CCCC(C1)N2C(=O)NC1CCCCC1)c1ccc(F)cc1 (stereo not given) ?
BRCA1 expr up: 1%; TSG101-PTAP inh: -5%; IL-2 act: -1; PKM2 activator: -3%; TRPML1 blocker: 2; TRPML1 ag: 0

How did Cc1nnc(SCc2nc3scc(-c4ccccc4)c3c(=O)[nH]2)s1 do in these assays?
BRCA1 expr up: 0%; TSG101-PTAP inh: -6%; IL-2 act: -3; PKM2 activator: 28µM*; TRPML1 blocker: -21; TRPML1 ag: 1

How did Cc1ccc(CSc2nnc(-c3ccc(NC(=O)CCc4ccccc4)cc3)n2C)cc1 do in these assays?
BRCA1 expr up: 24%; TRPML1 ag: 0

Results for COc1ccccc1C=NNc1ccc([N+](=O)[O-])cn1 ?
BRCA1 expr up: -7%; TSG101-PTAP inh: -2%; IL-2 act: 73*; TRPML1 blocker: 5; TRPML1 ag: 0

What do the screens show for `O=C(NC(=S)Nc1ccc2c(c1)OCCO2)c1cccc(Br)c1`?
BRCA1 expr up: 4µM*; TSG101-PTAP inh: -1%; IL-2 act: 0; PKM2 activator: -1%; TRPML1 blocker: -27; TRPML1 ag: 1

What do the screens show for `O=C(NCc1cccs1)C1CCN(S(=O)(=O)c2ccccc2F)CC1`?
BRCA1 expr up: 4%; TSG101-PTAP inh: -13%; IL-2 act: -1; PKM2 activator: 14µM*; TRPML1 blocker: -4; TRPML1 ag: 0
